Test results reported in PubChem BioAssay (Tox21).
Where “and” joins values, the source holds several entries; their conditions need not be identical. Identical values can stand only once. Results filed as inconclusive are left out. Entries that show only a call come without a potency. More than one record can exist for a structure, and the calls need not agree. Calls of active or inactive are those of the source. Unless noted, the call rests on the fitted dose curve; in most records, active means well fitted curve in the direction sought with a large enough effect in the repeat runs; inconclusive means weak or mixed curves; inactive means no such curve, though single readings can be large; an effect the other way counts as inactive or inconclusive.

How the values were obtained:
[1] = qHTS assay to identify small molecule agonists of the peroxisome proliferator-activated receptor delta (PPARd) signaling pathway - cell viability counter screen (AID 743211); further: nearly all actives have a fitted effect of over 55% in size; further: potency means the concentration at half of the fitted maximal effect
Outline: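 Following 5 h plating at 37 C and 5% CO2, PPARd UAS-bla HEK293H cells took up test compounds for 17 h. Viability was quantified by luminescence 30 min after CellTiter-Glo addition at room temperature.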

[2] = target: Peroxisome proliferator-activated receptor delta (Homo sapiens) (UniProt Q03181); assay: qHTS assay to identify small molecule agonists of the peroxisome proliferator-activated receptor delta (PPARd) signaling pathway (AID 743212; calls by dose curve)
Outline: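 GeneBLAzer PPARd UAS-bla HEK293H cells (beta-lactamase reporter under UAS control), plated and rested 5 h at 37 C, then exposed to compounds in DMSO at 37 C; LiveBLAzer B/G FRET substrate added, 2 h room temperature, fluorescence read.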

[3] = qHTS assay to identify small molecule antagonists of the peroxisome proliferator-activated receptor delta (PPARd) signaling pathway - cell viability counter screen (AID 743213); further: nearly all actives have a fitted effect of over 50% in size; further: potency means the concentration at half of the fitted maximal effect
Outline: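 Luminescence from CellTiter-Glo, added after the bla read and incubated 30 min at room temperature, gives viability of HEK293H PPARd-bla cells exposed to compounds for 17 h at 37 C with 300 nM L165041.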

[4] = target: Bile acid receptor (Homo sapiens) (UniProt Q96RI1); assay: qHTS assay to identify small molecule agonists of the farnesoid-X-receptor (FXR) signaling pathway (AID 743220; active means well fitted activation curve with a large enough effect in the signal ratio in the repeat runs, not every such curve was filed as active; the % refers to the signal ratio)
Outline: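 Beta-lactamase reporter under UAS control in GeneBLAzer FXR HEK 293T cells (5000/well) measured with LiveBLAzer FRET substrate after 2 h at room temperature. Compound exposure lasted 16 h at 37C.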

[5] = qHTS assay to identify small molecule antagonists of the farnesoid-X-receptor (FXR) signaling pathway - cell viability counter screen (AID 743221; active means well fitted cell-killing curve with a large enough effect in the repeat runs, not every such curve was filed as active; further: nearly all actives have a fitted effect of over 50% in size; further: potency means the concentration at half of the fitted maximal effect)
Outline: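 Compound effects on cell number were measured as CellTiter-Glo luminescence in HEK 293T cells expressing FXR-UAS-bla, after 16 h at 37 C with 50 uM CDCA (final).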

[6] = target: Vitamin D3 receptor (Homo sapiens) (UniProt P11473); assay: qHTS assay to identify small molecule agonists of the vitamin D receptor (VDR) signaling pathway (AID 743222; calls by dose curve)
Outline: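 Agonist activity measured in VDR-bla reporter cells. Exposure 16 h, 37C, 5% CO2; detection by B/G FRET substrate, 2 h RT.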

[7] = target: Vitamin D3 receptor (Homo sapiens) (UniProt P11473); assay: qHTS assay to identify small molecule antagonists of the vitamin D receptor (VDR) signaling pathway (AID 743223; active means well fitted inhibition curve with a large enough effect in the signal ratio in the repeat runs, not every such curve was filed as active; the % refers to the signal ratio; further: potency means the concentration at half of the fitted maximal effect)
Outline: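 Beta-lactamase activity in VDR-bla cells is measured by FRET substrate fluorescence (2 h, room temperature) after cells spend 16 h at 37C with test compound and 3 nM final 1alpha,25-dihydroxyvitamin D3.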

[8] = qHTS assay to identify small molecule agonists of the vitamin D receptor (VDR) signaling pathway - cell viability counter screen (AID 743224); further: nearly all actives have a fitted effect of over 50% in size; further: potency means the concentration at half of the fitted maximal effect
Outline: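 VDR-bla cell line, quantitative HTS format; 16 h compound incubation (37C, 5% CO2); ATP-based CellTiter-Glo luminescence measured in the reporter assay wells.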

[9] = qHTS assay to identify small molecule agonists of the NFkB signaling pathway - cell viability counter screen (AID 1159515; calls by dose curve; further: nearly all actives have a fitted effect of over 55% in size; further: potency means the concentration at half of the fitted maximal effect)
Outline: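 Viability in NFkB-bla ME-180 cells was measured by CellTiter-Glo luminescence, 30 min room temperature, in wells already treated 5 hr with compounds and read for reporter FRET.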

[10] = qHTS assay to identify small molecule agonists of the endoplasmic reticulum stress response signaling pathway - cell viability counter screen (AID 1159517; calls by dose curve; further: nearly all actives have a fitted effect of over 50% in size; further: potency means the concentration at half of the fitted maximal effect)
Outline: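 Luminescence readout: CellTiter-Glo, 30 min RT, same wells as the ESRE-bla reporter read. HeLa ESRE-bla, 1,500 cells/well, o/n 37 C; cpd 5 hr 37 C/5% CO2.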

[11] = qHTS assay to identify small molecule antagonists of the retinoid-related orphan receptor gamma (ROR-gamma) signaling pathway - cell viability counter screen (AID 1159520); further: nearly all actives have a fitted effect of over 50% in size; further: potency means the concentration at half of the fitted maximal effect
Outline: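 Tet-on ROR gamma CHO cells (1,000/well) were plated 4 hr, given compounds in DMSO for 2 hr at 37 C, then induced with 1 uM final doxycycline for 16 hr. Viability was read as ATP by CellTiter-Glo luminescence after 30 min.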

[12] = target: Nuclear receptor ROR-gamma (Homo sapiens) (UniProt P51449); assay: qHTS assay to identify small molecule antagonists of the retinoid-related orphan receptor gamma (ROR-gamma) signaling pathway (AID 1159521; further: nearly all actives have a fitted effect of over 50% in size; further: potency means the concentration at half of the fitted maximal effect)
Outline: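 Screening format: cell-based luciferase reporter in CHO cells with doxycycline-inducible RORγ. Compound pre-exposure lasts 2 h, doxycycline is 1 uM final, induction runs 16 h at 37 C, and ONE-Glo luminescence is read.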

[13] = qHTS assay to identify small molecule agonists of the AP-1 signaling pathway - cell viability counter screen (AID 1159525; calls by dose curve; further: nearly all actives have a fitted effect of over 55% in size; further: potency means the concentration at half of the fitted maximal effect)
Outline: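 ME-180 AP-1-bla, 2500 cells/well, Opti-MEM + 0.5% dialyzed FBS; overnight 37 °C; cpd 15-pt titration, 5 h 37 °C; CellTiter-Glo 30 min RT; luminescence read; normalised to TOAB and DMSO controls.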

[14] = qHTS assay to identify small molecule agonists of the farnesoid-X-receptor (FXR) signaling pathway - cell viability counter screen (AID 743218); further: nearly all actives have a fitted effect of over 45% in size; further: potency means the concentration at half of the fitted maximal effect
Outline: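 In GeneBLAzer FXR-UAS-bla HEK 293T cells, compounds act for 16 h at 37 C. Cell viability is then scored in the reporter wells by CellTiter-Glo, 30 min at RT, luminescence.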

[15] = target: Peroxisome proliferator-activated receptor delta (Homo sapiens) (UniProt Q03181); assay: qHTS assay to identify small molecule antagonists of the peroxisome proliferator-activated receptor delta (PPARd) signaling pathway (AID 743215; active means well fitted inhibition curve with a large enough effect in the signal ratio in the repeat runs, not every such curve was filed as active; the % refers to the signal ratio;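 further: cells stimulated with agonist L165041 at 300 nM final during compound exposure; series mostly up to about 62 µM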)
Outline: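 Antagonist-mode beta-lactamase reporter screen: HEK293H cells with UAS-bla under PPARd control, stimulated by 300 nM L165041 (final) alongside test compound for 17 h at 37 C, then FRET fluorescence after 2 h substrate incubation.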

[16] = target: Retinoic acid receptor RXR-alpha (Homo sapiens) (UniProt P19793); assay: qHTS assay to identify small molecule agonists of the RXR signaling pathway (AID 1159527; calls by dose curve; further: nearly all actives have a fitted effect of over 35% in size)
Outline: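 Fluorescence ratio readout (460 vs 530 nm) from GeneBLAzer RXR-alpha HEK 293T cells after 16 hr compound treatment; cells seeded 5 hr beforehand in low-serum, charcoal-stripped medium.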

[17] = qHTS assay to identify small molecule antagonists of the vitamin D receptor (VDR) signaling pathway - cell viability counter screen (AID 743225); further: nearly all actives have a fitted effect of over 50% in size; further: potency means the concentration at half of the fitted maximal effect
Outline: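 In this counter screen, VDR-bla HEK 293T cells receive test compound plus 3 nM final calcitriol for 16 h at 37C. Room-temperature steps of 2 h with the beta-lactamase substrate, then 30 min with CellTiter-Glo, precede the luminescence read.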

[18] = qHTS assay to identify small molecule agonists of the AP-1 signaling pathway (AID 1159526; calls by dose curve)

Peroxisome proliferator-activated receptor delta (Homo sapiens), sequence (Q03181 whole entry, looked up): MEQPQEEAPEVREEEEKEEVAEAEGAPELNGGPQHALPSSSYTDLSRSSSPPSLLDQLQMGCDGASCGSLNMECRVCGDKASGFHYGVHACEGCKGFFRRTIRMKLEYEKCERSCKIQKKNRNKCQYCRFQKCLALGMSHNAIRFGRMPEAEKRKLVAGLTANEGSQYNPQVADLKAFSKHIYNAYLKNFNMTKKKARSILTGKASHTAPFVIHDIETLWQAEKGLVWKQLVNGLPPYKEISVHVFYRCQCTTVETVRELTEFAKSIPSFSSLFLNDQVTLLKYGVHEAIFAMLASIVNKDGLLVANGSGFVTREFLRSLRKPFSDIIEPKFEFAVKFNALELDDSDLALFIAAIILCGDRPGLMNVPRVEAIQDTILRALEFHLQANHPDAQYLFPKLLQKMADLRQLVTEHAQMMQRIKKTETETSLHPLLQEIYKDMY
Vitamin D3 receptor (Homo sapiens), sequence (P11473 whole entry, looked up): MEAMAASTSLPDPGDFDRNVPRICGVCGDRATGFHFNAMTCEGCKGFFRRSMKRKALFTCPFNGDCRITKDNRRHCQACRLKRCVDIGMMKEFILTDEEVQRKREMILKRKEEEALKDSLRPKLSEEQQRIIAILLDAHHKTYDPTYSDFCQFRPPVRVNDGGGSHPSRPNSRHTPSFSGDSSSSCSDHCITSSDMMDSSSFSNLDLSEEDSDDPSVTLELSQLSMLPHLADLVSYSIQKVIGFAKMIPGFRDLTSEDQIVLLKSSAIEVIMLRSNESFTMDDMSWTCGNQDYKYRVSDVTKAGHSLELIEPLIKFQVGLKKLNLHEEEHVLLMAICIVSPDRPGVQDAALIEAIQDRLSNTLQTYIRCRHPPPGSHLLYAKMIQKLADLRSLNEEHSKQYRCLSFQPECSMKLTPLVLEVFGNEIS
Bile acid receptor (Homo sapiens), sequence (Q96RI1 whole entry, looked up): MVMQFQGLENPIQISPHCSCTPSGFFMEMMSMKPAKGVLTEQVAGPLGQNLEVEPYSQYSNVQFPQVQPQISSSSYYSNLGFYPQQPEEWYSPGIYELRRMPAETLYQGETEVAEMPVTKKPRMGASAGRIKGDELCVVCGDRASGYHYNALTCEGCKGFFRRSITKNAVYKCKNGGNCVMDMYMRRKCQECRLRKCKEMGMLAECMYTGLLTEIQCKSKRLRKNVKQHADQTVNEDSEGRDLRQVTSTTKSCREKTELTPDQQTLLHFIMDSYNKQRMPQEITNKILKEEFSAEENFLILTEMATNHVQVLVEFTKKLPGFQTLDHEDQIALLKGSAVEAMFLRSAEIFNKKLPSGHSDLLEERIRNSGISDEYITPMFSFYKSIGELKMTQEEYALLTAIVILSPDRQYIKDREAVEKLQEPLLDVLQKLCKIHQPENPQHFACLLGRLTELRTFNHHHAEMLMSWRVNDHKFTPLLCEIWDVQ
Retinoic acid receptor RXR-alpha (Homo sapiens), sequence (P19793 whole entry, looked up): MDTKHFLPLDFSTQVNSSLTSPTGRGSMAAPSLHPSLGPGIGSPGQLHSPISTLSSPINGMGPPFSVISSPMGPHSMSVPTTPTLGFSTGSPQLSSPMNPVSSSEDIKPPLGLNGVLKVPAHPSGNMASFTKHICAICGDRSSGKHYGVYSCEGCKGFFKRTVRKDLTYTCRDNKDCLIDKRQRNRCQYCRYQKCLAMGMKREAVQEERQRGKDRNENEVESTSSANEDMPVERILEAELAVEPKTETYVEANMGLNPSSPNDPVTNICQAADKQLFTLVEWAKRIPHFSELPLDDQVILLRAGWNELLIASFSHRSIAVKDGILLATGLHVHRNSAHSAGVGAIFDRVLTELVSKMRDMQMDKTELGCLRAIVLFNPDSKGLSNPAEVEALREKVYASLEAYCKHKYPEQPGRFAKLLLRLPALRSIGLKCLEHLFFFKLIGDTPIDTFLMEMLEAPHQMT

| Compound | Potency [1] | Potency [2] | Potency [3] | Potency [4] | Potency [5] | Potency [6] | Potency [7] | Potency [8] | Potency [9] | Potency [10] | Potency [11] | Potency [12] | Potency [13] | Potency [14] | Potency [15] | Potency [16] | Potency [17] | Potency [18] |
| --- | --- | --- | --- | --- | --- | --- | --- | --- | --- | --- | --- | --- | --- | --- | --- | --- | --- | --- |
| O=C1C2(Cl)C3(Cl)C4(Cl)C(Cl)(Cl)C5(Cl)C3(Cl)C1(Cl)C5(Cl)C24Cl (stereo not given) | 48.2 µM (active) and 46.9 µM (active) | inactive | 54 µM (active) | inactive | 54 µM (active) | inactive | 54 µM (active) | 48.2 µM (active) and 41.8 µM (active) | 52.6 µM (active) | 48.2 µM (active) | 21.3 µM (active) and 46.5 µM (active) | 12 µM (active) and 29.3 µM (active) | 30.4 µM (active) |  |  |  |  |  |
| CC(O)C(=O)[O][Hg][c]1ccccc1 (stereo not given) |  |  | 1.95 µM (active) |  | 2.75 µM (active) | inactive |  | 1.23 µM (active) | 0.871 µM (active) | 1.1 µM (active) | 1.37 µM (active) | 486 nM (active) | 2.45 µM (active) |  |  |  |  |  |
| Oc1cc(Cl)c(Cl)c(Cl)c1Cl |  |  |  | inactive |  |  |  | 24 µM (active) | inactive | inactive | 53.2 µM (active) | 23800 nM (active) | inactive | 47.8 µM (active) |  |  |  |  |
| c1ccc(N=NNc2ccccc2)cc1 |  | inactive |  |  | inactive |  |  |  | inactive | inactive | inactive | inactive | inactive |  | inactive | inactive |  |  |
| CCOP(=S)(OCC)Oc1cc(C)nc(N(CC)CC)n1 |  | inactive |  | inactive |  | inactive | inactive | inactive | inactive | inactive | inactive | inactive | inactive |  | inactive | inactive |  |  |
| CCCCCCCCCCCCCCn1cc[n+](C)c1 | 24.6 µM (active) and 21.6 µM (active) and inactive |  | 21.6 µM (active) | inactive | 24.6 µM (active) and 54.4 µM (active) and inactive |  | inactive | 8.72 µM (active) and 24.3 µM (active) and inactive | inactive | 6.18 µM (active) and 19.3 µM (active) and inactive | 27.4 µM (active) and 34 µM (active) and inactive |  | 49.1 µM (active) and 48.5 µM (active) and inactive |  | inactive | inactive | 27.6 µM (active) and 43.2 µM (active) and inactive |  |
| Brc1cccc(-c2ccccc2)c1 | inactive |  | inactive | inactive | inactive | inactive | inactive | inactive | inactive | inactive | inactive | inactive | inactive | inactive |  |  |  | inactive |
| N#CC(C#N)=NNc1cccc(Cl)c1 | 8.71 µM (active) |  | 8.71 µM (active) |  | 6.92 µM (active) |  |  | 6.92 µM (active) | inactive | inactive | 2.73 µM (active) | 486 nM (active) | inactive | 5.49 µM (active) |  |  | 8.71 µM (active) |  |
| CCCCc1ccccc1 |  | inactive | inactive | inactive | inactive |  | inactive | inactive | inactive | inactive | inactive | inactive | inactive | inactive | inactive |  | inactive |  |
| CC1(C)[C@H](/C=C2\CCSC2=O)[C@@H]1C(=O)OCc1coc(Cc2ccccc2)c1 | inactive | inactive | inactive |  | inactive |  |  | inactive | inactive | inactive | inactive | 27300 nM (active) | inactive | inactive |  | inactive |  |  |
| O=S1OCC2C(CO1)C1(Cl)C(Cl)=C(Cl)C2(Cl)C1(Cl)Cl (stereo not given) | 24.5 µM (active) |  | 54.9 µM (active) |  |  | inactive |  | 38.9 µM (active) | 55 µM (active) | 55 µM (active) | 54.5 µM (active) | 43.3 µM (active) and 61.1 µM (active) | 38.9 µM (active) and 48.9 µM (active) |  |  |  | inactive |  |
| N#Cc1c2ccccc2cc2ccccc12 |  |  | inactive |  |  |  |  |  |  | inactive | inactive | inactive | inactive |  |  |  |  |  |
| O=[N+]([O-])C(Br)Br | inactive | inactive | inactive |  | inactive | inactive |  | inactive |  | 55 µM (active) | 21.7 µM (active) | inactive | inactive | inactive | inactive | inactive | inactive | inactive |
